Results as given in paper PMC4336329 (PLoS ONE, 2015).
Screen size: about 310,000 compounds; about 14,000 (4.5%) showed an effect of 50% or more. Effects have a minus sign here. This is one part of a sample in which strong results are shown more often than they occur.

The compounds below were run against human ether-à-go-go-related gene (hERG) potassium channel (human, UniProt Q12809) (assay: primary screen, population patch clamp on CHO cells stably expressing hERG; higher = less effect of the substance).
Chain of human ether-à-go-go-related gene (hERG) potassium channel (Q12809 whole entry, looked up): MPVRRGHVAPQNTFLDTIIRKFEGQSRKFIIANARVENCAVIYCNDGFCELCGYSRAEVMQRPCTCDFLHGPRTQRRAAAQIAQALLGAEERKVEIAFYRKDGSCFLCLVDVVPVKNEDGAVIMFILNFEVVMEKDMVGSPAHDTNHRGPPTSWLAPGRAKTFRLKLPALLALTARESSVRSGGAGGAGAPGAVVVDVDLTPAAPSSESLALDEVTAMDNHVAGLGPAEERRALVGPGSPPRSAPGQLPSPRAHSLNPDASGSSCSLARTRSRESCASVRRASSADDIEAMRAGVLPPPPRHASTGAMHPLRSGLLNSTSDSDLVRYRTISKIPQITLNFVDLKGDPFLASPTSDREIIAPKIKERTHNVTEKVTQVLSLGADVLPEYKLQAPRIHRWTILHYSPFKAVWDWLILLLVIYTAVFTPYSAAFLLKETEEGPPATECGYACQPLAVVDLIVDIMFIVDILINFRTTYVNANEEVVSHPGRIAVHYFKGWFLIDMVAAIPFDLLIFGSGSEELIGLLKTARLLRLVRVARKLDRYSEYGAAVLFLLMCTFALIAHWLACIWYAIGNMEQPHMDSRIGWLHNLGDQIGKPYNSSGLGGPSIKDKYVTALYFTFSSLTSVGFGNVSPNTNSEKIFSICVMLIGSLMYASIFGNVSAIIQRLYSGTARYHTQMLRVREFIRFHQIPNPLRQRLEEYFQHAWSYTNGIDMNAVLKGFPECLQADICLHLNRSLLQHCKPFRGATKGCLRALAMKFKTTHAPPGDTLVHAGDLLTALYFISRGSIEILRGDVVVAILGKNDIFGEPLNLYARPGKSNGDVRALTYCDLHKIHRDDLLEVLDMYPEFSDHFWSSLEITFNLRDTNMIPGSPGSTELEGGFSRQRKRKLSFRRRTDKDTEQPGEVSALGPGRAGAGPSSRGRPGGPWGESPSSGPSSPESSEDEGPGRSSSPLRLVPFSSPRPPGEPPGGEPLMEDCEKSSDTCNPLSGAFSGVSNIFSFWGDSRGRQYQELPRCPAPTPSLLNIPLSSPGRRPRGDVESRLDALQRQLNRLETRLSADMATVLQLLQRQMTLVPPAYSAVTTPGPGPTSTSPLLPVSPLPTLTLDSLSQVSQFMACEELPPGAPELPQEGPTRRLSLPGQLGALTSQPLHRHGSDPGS
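Note: peak tail current of the secondary pulse compared with the same well before compound.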

| SMILES | hERG current change (%, negative = inhibition) at 10uM [%] |
| --- | --- |
| O=C(CCCC(=O)N(CC(=O)NC1CCCCC1)Cc1ccccc1)Nc1ccccn1 | -6.57 |
| Cc1cccc(C)c1NC(=O)CCS(=O)(=O)c1ccc(Br)cc1 | 31.2 |
| C=CCn1c2ccccc2c2nnc(SC(CC)C(=O)Nc3nc(C)c(C(=O)OCC)s3)nc21 (centres unmarked) | -43.9 |
| Cc1cnc(C(=O)OCC(=O)N(C)CC(=O)Nc2ccccc2Cl)cn1 | -2.14 |
| COc1ccc(NC(=O)N2CCN(S(=O)(=O)c3ccc(F)cc3)CC2)c(OC)c1 | -6.4 |
| CCCCSCCCNC(=O)c1ccc(CS(=O)(=O)c2ccc(OC)cc2)o1 | -59.6 |
| CCOC(=O)c1cc(C(O)(C(=O)OC)C(F)(F)F)c(/N=C/N(C)C)o1 (centres unmarked) | -6.94 |
| CN(C(=O)CSc1nnnn1-c1ccc(O)cc1)C1CCS(=O)(=O)C1 (centres unmarked) | 14.8 |
| Cc1ccc(NC(=O)Nc2sc(=S)n(C)c2C)cc1 | 15.4 |
| Cc1ccc(/C=N/NC(=O)CSc2nc3ccccc3n2Cc2ccccc2)o1 | -33.9 |
| Nc1cc(=O)[nH]c(N2CCN(c3ccccc3)CC2)n1 | 24.2 |
| CCCCN1CCNC[C@@H]1Cc1ccc(O)cc1 | 16 |
| Cc1cc(NC(=O)c2sc(Nc3ccc(F)cc3)nc2N)no1 | 20 |
| CC1CCCCN1Cc1c(O)ccc2c(=O)c(-c3ccc(Cl)cc3)coc12 (centres unmarked) | -69.1 |
| COc1ccc(C(=O)NCc2nnc(SCC(=O)N3CCOCC3)o2)cc1OC | 13.7 |
| CCOc1ccc(N2C(=O)CC(Cc3ccc(Br)cc3)C2=O)cc1 (centres unmarked) | 5.77 |
| CN(Cc1ccccc1)C(=O)c1nc2ccccn2c1CNCCCOc1cccnc1 | -52.3 |
| Cc1cc(C)c2nc(N(CCN(C)C)C(=O)/C=C/c3cccs3)sc2c1.Cl | 17.9 |
| Cc1ccccc1CN1C(=O)c2ccccc2Sc2ccc(C(=O)NCCN3CCOCC3)cc21 | -69.6 |
| COc1ccc(SC[C@H](Cc2ccccc2)N2CCN(C)CCC2=O)cc1 | -52.2 |
| COc1cccc(Nc2ncnc3onc(-c4ccccc4OC)c23)c1 | -4.9 |
| Cl.c1coc(Cn2nnnc2CN2CCN(C3CCCCC3)CC2)c1 | -41.4 |

| SMILES | hERG current change (%, negative = inhibition) at 10uM [%] |
| --- | --- |
| CCn1c(SCC(=O)Nc2ccc3c(c2)OCCO3)nnc1-c1ccco1 | -25.9 |
| Cc1c(NC(=O)c2cc3c(=O)n4ccccc4nc3s2)c(=O)n(-c2ccccc2)n1C | 8.11 |
| CCN(CC)c1ccc(C(=S)NCc2ccccc2)cc1 | 13 |
| CN(C)CC1CCCCC1OC(=O)c1ccc(Cl)cc1Cl.Cl (centres unmarked) | -56.5 |
| COc1ccccc1NC(=O)c1cc(C(=O)Nc2ccccc2OC)cc([N+](=O)[O-])c1 | 21.1 |
| Cc1ccc(CCN2CC(C(=O)O)CC2=O)cc1 (centres unmarked) | -0.636 |
| Cc1ccc(C(=O)NCCNC(=O)COc2ccccc2Cl)cn1 | 6.95 |
| c1ccc(C[C@H]2CNCCN2CCc2cccc3ccccc23)cc1 | -35.6 |
| CCOc1ccc(C(=O)NC(=S)Nc2ccccn2)cc1[N+](=O)[O-] | -2.48 |
| O=C(CSc1nnc(NC(=O)c2ccco2)s1)NC1CCCCC1 | 2.07 |
| CCCn1nc(C(=O)NNC(=O)CCOc2ccccc2OCC)c2ccccc2c1=O | -21.8 |
| COC(=O)[C@@]1(Cc2ccc(F)cc2)[C@H]2c3cc(C(=O)N(C)C)n(CCc4ccccn4)c3C[C@H]2CN1C(=O)c1ccccc1 | -64.8 |
| Cc1cccc(NC(=O)/C(=C/c2cccc([N+](=O)[O-])c2)NC(=O)c2cccs2)c1 | 10.2 |
| COc1ccc(-n2c(SCC(=O)Nc3ccccc3)nnc2-c2ccoc2C)cc1 | -71.8 |
| Cc1ccc(OCC(O)CN2CCN(c3ccccc3)CC2)cc1 (centres unmarked) | -38.6 |
| Cc1c(C(=O)N(Cc2ccco2)Cc2cccs2)oc2ccccc12 | -34.2 |
| C[C@]12CC[C@@H]3c4ccc(O)cc4C(=O)C[C@H]3[C@@H]1CC[C@@H]2O | -52.7 |
| Cc1ccc(C(OC(=O)c2ccco2)C(=O)NC(C)(C)C)cc1 (centres unmarked) | 10.8 |
| COCCN(C(=O)COC(=O)c1nc(Cl)ccc1Cl)c1c(N)n(Cc2ccccc2)c(=O)[nH]c1=O | 20.3 |
| CCOC(=O)C1CCCN(C2=NC(=O)/C(=C/c3ccc(N(C)C)cc3)S2)C1 (centres unmarked) | -24.9 |
| O=C(NCC1CCCN(Cc2ccccc2F)C1)c1cccc(C(F)(F)F)c1 (centres unmarked) | -52.1 |
| CN(C)CCNc1ncnc2ccccc12.Cl | 7.66 |

| SMILES | hERG current change (%, negative = inhibition) at 10uM [%] |
| --- | --- |
| CCN(C(=O)CN1C(=O)c2ccc([N+](=O)[O-])cc2C1=O)C1CCS(=O)(=O)C1 (centres unmarked) | 13.8 |
| CC1CCC(C(C)C)C(OC(=O)CSc2n[nH]c(=O)[nH]c2=O)C1 (centres unmarked) | -19.9 |
| C=CCn1c(-c2cccc(OC)c2OC)n[nH]c1=S | -24.3 |
| CSc1nc(Cc2ccccc2)nc2ccccc12 | 22.9 |
| C=CCn1c(SCC(=O)Nc2cccnc2Cl)nnc1-c1ccc(Cl)cc1 | -45.4 |
| CC1(C)Cc2c(cnn2-c2ccc(F)cc2)C(NC(=O)CCC(F)(F)F)C1 (centres unmarked) | -42.8 |
| COCCN(CCOC)S(=O)(=O)c1ccc(C(=O)Nc2ccncc2)cc1 | -11.6 |
| COc1ccc2c(C(=O)CN(C)C3CCCCC3)c[nH]c2c1 | 9.09 |
| OCCCNc1ncnc2sc(-c3ccccc3)cc12 | 3.23 |
| Cc1cc(C)n(-c2ccc(NC(=O)C3CCN(Cc4ccc(C)o4)CC3)cc2)n1 | -16.6 |
| CCN1C(=NCCc2ccccn2)N[C@@H](c2cccc(F)c2)C(C(=O)OC)=C1C | -56.7 |
| C[C@H](NC(=O)OC(C)(C)C)C(=O)N/N=C/c1ccc2nccnc2c1 | 21.7 |
| CCCn1c(SCC(=O)Nc2nc3c(s2)CCCC3)nc2c1c(=O)n(C)c(=O)n2C | -1.39 |
| O=C(NC(NC(=S)Nc1ccccc1)C(Cl)(Cl)Cl)c1cccc(Cl)c1 (centres unmarked) | 7.91 |
| CCOc1cccc(/C=N/N2C(=O)CSC2=S)c1O | 24.2 |
| COc1ccc(CCNC(=O)c2cc3c(=O)n4ccccc4nc3n(C3CCCCC3)c2=N)cc1OC | -76.6 |
| O=C(Nc1ccccc1)/C(=C/c1ccc([N+](=O)[O-])cc1)NC(=O)c1ccccc1 | 8.2 |
| CC1(C)CC(=O)CC2(C1)NCC(c1ccccc1Cl)c1c2[nH]c2ccccc12.Cl (centres unmarked) | -51.4 |
| CC1CCN(CC(C)CNC(=O)c2cc(-c3ccccn3)nc3ccccc23)CC1 (centres unmarked) | -62.5 |
| O=C(NC(Cc1ccccc1)C(=O)O)/C(=C/c1ccc([N+](=O)[O-])cc1)NC(=O)c1ccc(Br)o1 (centres unmarked) | 11.5 |
| Nc1c(C(=O)Nc2ccccc2F)sc2nc(-c3cccnc3)ccc12 | 20.9 |
| CCN1CCN(c2ccc(S(=O)(=O)N3CCCCC3)cc2NC(=O)COc2ccc(Cl)cc2)CC1 | -15.2 |

| SMILES | hERG current change (%, negative = inhibition) at 10uM [%] |
| --- | --- |
| O=C(Cc1ccc(-c2ccccc2)cc1)Nc1ccccc1 | 19.1 |
| CCOC(=O)/C=C1\SCC(=O)N1CC(=O)NCCOC | -10.2 |
| CC1(c2ccc(OC(F)F)cc2)NC(=O)N(CC(=O)Nc2ccccc2)C1=O (centres unmarked) | -51.3 |
| O=C(c1cccs1)N(C(=O)c1cccs1)c1ccccn1 | 9.68 |
| Cc1ccc(S(=O)(=O)NCc2ccccc2)cc1C(=O)N(C)Cc1ccc(F)cc1 | 5.11 |
| CCCCCCCC[n+]1cccc2c3ccccc3ccc21.[I-] | -84.3 |
| O=C(c1ccc(Cl)c(S(=O)(=O)N2CCCCCC2)c1)N1CCCC(C(F)(F)F)C1 (centres unmarked) | -58.9 |
| CC(C)C(=O)N1CCN(c2ccccc2NC(=O)c2ccc(C#N)cc2F)CC1 | -72.2 |
| CC(=O)N1c2ccc(S(=O)(=O)NCC3CCC(C(=O)NCc4ccc(C)o4)CC3)cc2CC1C (centres unmarked) | -3.13 |
| COc1cccc(NC(=O)Cn2c(-c3cncs3)nc3ccccc32)c1 | -23.9 |
| COc1ccc(CNC(=O)CCSCc2cccc(Cl)c2)cc1 | -17 |
| CCOc1cccc2sc(N(CCCN(C)C)C(=O)c3ccc(S(=O)(=O)N(C)c4ccccc4)cc3)nc12.Cl | -83.7 |
| Cc1ccc(S(=O)(=O)NCCC(=O)N2CCN(Cc3ccccc3)CC2)cc1 | 11 |
| S=C(NCc1ccco1)Nc1ccc(Cl)cc1Cl | 8.1 |
| COc1ccc(S(=O)(=O)N2CCC(C(=O)N3CCc4ccccc4C3)CC2)cc1OC | -27.4 |
| CC(C)(C)c1ccc2c(c1)OC(C(=O)N/N=C/c1ccc([N+](=O)[O-])o1)CO2 (centres unmarked) | -39.2 |
| CC(C)(c1ccccc1)c1ccc(OCCN)cc1.Cl | -20.2 |
| CCOc1cccc(NC(=O)CSc2nc(C)c3c(c2C#N)CCCC3)c1 | 0.331 |
| COc1ccc(-n2c(SCC(=O)Nc3cccc(C(=O)O)c3)nnc2-c2ccco2)cc1 | 17.7 |
| COc1ccc2c(CC(=O)OCC(=O)c3ccc(F)cc3)coc2c1 | 6.5 |
